A short description of assay [1]: CCTE_Shafer_MEA_acute_spike_number: CCTE's Neural Acute Assay for Total Number of Spikes, Shafer Lab (AID 2284008).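 On AC50: curve fitted for decrease in spike count so AC50 reflects inhibitors.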 In outline: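 Cortical neurons from rat, matured to DIV 13 or 15 on microelectrode arrays, are recorded at 37 C before and during 40-min exposure to 0.03-40 uM compound. Wells need >/= 10 active electrodes.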
A short description of assay [2]: CCTE_Shafer_MEA_acute_firing_rate_mean: CCTE's Neural Acute Assay for Mean Firing Rate, Shafer Lab (AID 2284009).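 Further: analyzed for loss of signal so actives lower firing rate relative to DMSO.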 In short, it runs like this: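 Rat cortical neuron cultures matured to DIV 13 or 15, equilibrated 20 min at 37 C, then recorded 40 min for baseline. Compound (0.03-40 uM) added and a further 40 min recorded; percent change in mean firing rate calculated per well.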

Assay [3] is described as follows: CCTE_Harrill_HTTr_Viability_MCF7: CCTE's 6-hour Cell Viability Assessment for the High-Throughput Transcriptomics (HTTr) Platform, in MCF-7 cells cultured in DMEM + 10% fetal bovine serum, Harrill Lab (AID 2284010). In short, it runs like this: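 Propidium iodide exclusion, imaged by high-content analysis, gauged viability after a six-hour exposure across eight concentrations. Cells were MCF-7 grown in DMEM with 10% fetal bovine serum; fits run in both directions against DMSO.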

Assay [4] in a line: CCTE_Harrill_HTTr_Apoptosis_MCF7: CCTE's 6-hour Apoptosis Assessment for the High-Throughput Transcriptomics (HTTr) Platform, in MCF-7 cells cultured in DMEM + 10% fetal bovine serum, Harrill Lab (AID 2284011). In short, it runs like this:
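Cells are dosed with test chemicals at eight concentrations and imaged 6 hours later for caspase-3/7 activity using a green fluorogenic detection reagent. Activity is fitted in both directions against DMSO controls.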

Assay [5] can be described thus: CCTE_Harrill_HTTr_CellCount_MCF7: CCTE's Cell Proliferation Assessment for the High-Throughput Transcriptomics (HTTr) Platform, Harrill Lab (AID 2284012; active means hit-call score of the fitted dose curve at least 0.9, where 1 is the maximum;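 further: cells exposed to compound for six hours; intended direction is loss of nuclei count meaning fewer cells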). In outline:
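Cell count from high-content imaging of Hoechst-labeled nuclei serves as viability/growth readout. Chemicals were applied to MCF-7 cells in eight concentrations for six hours, with fitting in both directions relative to DMSO.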

A short description of assay [6]: CCTE_Shafer_MEA_acute_burst_number: CCTE's Neural Acute Assay for Single-Electrode Bursts, Shafer Lab (AID 2284013). In short, it runs like this: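 Percent change in single-electrode burst number per well, from 40-min recordings taken before and after adding compound (0.03-40 uM) to primary rat cortical neurons on MEA plates at DIV 13 or 15, 37 C.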
Assay [7] is described as follows: CCTE_Shafer_MEA_acute_burst_duration_mean: CCTE's Neural Acute Assay for Mean Burst Duration, Shafer Lab (AID 2284014).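 Further: hits are decreases in mean burst duration relative to DMSO controls.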 In short, it runs like this:
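Rat cortical cultures, DIV 13/15; 40 min baseline, then 40 min with compound (0.03-40 uM), 37 C. Spikes: 300-5000 Hz band-pass, 8x rms threshold. Read-out: % change in mean single-electrode burst duration, DMSO-referenced, loss direction.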

Assay [8] is described as follows: CCTE_Shafer_MEA_acute_per_burst_spike_number_mean: CCTE's Neural Acute Assay for Average Number of Spikes Per Burst, Shafer Lab (AID 2284015).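 Further: hits are decreases in mean spikes per burst versus baseline.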 In short, it runs like this: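 We recorded spontaneous network firing of rat cortical neurons for 40 min before and 40 min during exposure to compound at 0.03-40 uM, at 37 C. Spikes were detected adaptively at 8x rms noise, and the change in average spikes per burst was fitted against DMSO.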

Assay [9] in a line: CCTE_Shafer_MEA_acute_interburst_interval_mean: CCTE's Neural Acute Assay for Mean Interburst Interval, Shafer Lab (AID 2284016).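 Further: percent change of mean interburst interval versus each well's own pre-dose baseline; curves fitted for decrease in interburst interval relative to DMSO.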 In short, it runs like this: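 MEA recording of spontaneous network bursting in primary rat cortical cultures; mean interburst interval was compared before and after a 40-min compound exposure (0.03-40 uM) and expressed as percent change, relative to DMSO.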

Assay [10] can be described thus: CCTE_Shafer_MEA_acute_burst_percentage_mean: CCTE's Neural Acute Assay for Percentage of Spikes in a Burst, Shafer Lab (AID 2284017).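 On AC50: curve fitted for loss of signal so potency reflects decreased burst percentage.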 In outline:
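Compounds were tested at 0.03-40 uM on primary rat cortical neuron networks grown over microelectrodes, with at least three wells per compound. Spontaneous firing was recorded for 40 min before and 40 min after dosing, and the change in burst percentage was computed per well.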

Assay [11] is described as follows: CCTE_Shafer_MEA_acute_burst_percentage_std: CCTE's Neural Acute Assay for Standard Deviation of Burst Percentage, Shafer Lab (AID 2284018).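 Further: fitted in the negative direction so actives lower burst percentage SD.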 In short, it runs like this: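 Rat primary cortical neurons on 48-well MEAs, DIV 13 or 15, 37 C. 40-min baseline then 40-min recording with compound (0.03-40 uM); well-level SD of per-electrode burst spike percentage, expressed as percent change from baseline.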

Assay [12] is described as follows: CCTE_Shafer_MEA_acute_per_network_burst_spike_number_mean: CCTE's Neural Acute Assay for Average Number of Spikes in a Network Burst, Shafer Lab (AID 2284019).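 On AC50: curve fitted for loss of signal so actives reduce spikes per network burst.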 In outline:
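Rat cortical cultures, DIV 13/15; spike threshold 8x rms noise, 300-5000 Hz band-pass, 12.5 kHz sampling; wells need >/= 10 active electrodes. Compound 0.03-40 uM, 40 min, 37 C; % change vs own baseline, DMSO negative control.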

Assay [13] in a line: CCTE_Shafer_MEA_acute_per_network_burst_spike_number_std: CCTE's Neural Acute Assay for Standard Deviation of Number of Spikes in a Network Burst, Shafer Lab (AID 2284020).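 Further: fitted for decrease in spike-number SD versus DMSO so actives lower it.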 In outline:
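Rat cortical cultures, DIV 13/15, 37 C; 20-min stabilisation, 40-min baseline, compound 0.03-40 uM, 40-min re-record. Spikes detected at 8x rms noise (300-5000 Hz band-pass). Readout: % change from baseline in per-burst spike-number SD.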

The nature of assay [14]: CCTE_Simmons_MITO_basal_resp_rate: CCTE's HepG2 Seahorse XF Respirometric Screening Assay at Basal Respiratory State, Simmons Lab (AID 2284001). The settings on record: actives raise or lower the signal. In short, it runs like this: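 Basal-phase OCR of HepG2 cells on a Seahorse XF96, analysed by bidirectional fit relative to DMSO vehicle; chemicals at 7 concentrations, 125 nM–100 uM final; three biological replicates; fenpyroximate and 2,4-dinitrophenol positive controls.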

The nature of assay [15]: CCTE_Simmons_MITO_max_resp_rate: CCTE's HepG2 Seahorse XF Respirometric Screening Assay at Maximal Respiratory State [uncoupled], Simmons Lab (AID 2284002). The note with it: actives raise or lower the signal. In short, it runs like this:
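Maximal respiration in HepG2 cells is recorded as OCR by Seahorse XF following FCCP injection. Compounds span 125 nM–100 uM final; activity is called in either direction against DMSO.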

Assay [16] is described as follows: CCTE_Simmons_MITO_inhib_resp_rate: CCTE's HepG2 Seahorse XF Respirometric Screening Assay at Inhibited Respiratory State [full ETC block], Simmons Lab (AID 2284006). The note with it: actives raise or lower the signal. In short, it runs like this:
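This endpoint is the respiration rate remaining after rotenone/antimycin A block, in HepG2 cells on a Seahorse XF96. Chemicals spanned 125 nM–100 uM final, in three biological replicates. OCR was read every 6 minutes for 72 minutes and compared with DMSO vehicle.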

A short description of assay [17]: CCTE_Simmons_MITO_viability: CellTiter-Glo Viability Assessment for CCTE's HepG2 Seahorse XF Respirometric Screening Assay [post-hoc], Simmons Lab (AID 2284007; active means hit-call score of the fitted dose curve at least 0.9, where 1 is the maximum;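 on AC50: cells exposed to chemical for 90 min before the ATP read; actives lower ATP signal relative to DMSO baseline meaning reduced viability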). In outline: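 Luciferase-coupled ATP read-out after the Seahorse run: HepG2 cells treated 90 minutes with test chemical, 7-point series of 125 nM–100 uM final, in triplicate biological runs. Vehicle DMSO; dichlone as positive control over 8 concentrations.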
On the technique in general: Cellular ATP, detected with luciferase, serves as a proxy for viable cell number.

Assay [18] deals with Nucleoli Translocation, AR (gene 367) (UniProt P10275). Description: UPITT_HCI_U2OS_AR_TIF2_Nucleoli_Agonist: University of Pittsburgh U2OS Androgen Receptor-Transcriptional Intermediary Factor 2 (AR-TIF2) Agonism High Content Imaging Assay for Nucleoli Translocation (AID 2283998; active means hit-call score of the fitted dose curve at least 0.9, where 1 is the maximum). In outline: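 Red-tagged human androgen receptor co-expressed with GFP-tagged TIF2 serves as the binding reporter. Primary testing used 20 uM final (0.2% DMSO); follow-up dose response covered 0.195 to 50 uM final (0.5% DMSO).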
Nucleoli Translocation, AR (gene 367), sequence (P10275 whole entry, looked up): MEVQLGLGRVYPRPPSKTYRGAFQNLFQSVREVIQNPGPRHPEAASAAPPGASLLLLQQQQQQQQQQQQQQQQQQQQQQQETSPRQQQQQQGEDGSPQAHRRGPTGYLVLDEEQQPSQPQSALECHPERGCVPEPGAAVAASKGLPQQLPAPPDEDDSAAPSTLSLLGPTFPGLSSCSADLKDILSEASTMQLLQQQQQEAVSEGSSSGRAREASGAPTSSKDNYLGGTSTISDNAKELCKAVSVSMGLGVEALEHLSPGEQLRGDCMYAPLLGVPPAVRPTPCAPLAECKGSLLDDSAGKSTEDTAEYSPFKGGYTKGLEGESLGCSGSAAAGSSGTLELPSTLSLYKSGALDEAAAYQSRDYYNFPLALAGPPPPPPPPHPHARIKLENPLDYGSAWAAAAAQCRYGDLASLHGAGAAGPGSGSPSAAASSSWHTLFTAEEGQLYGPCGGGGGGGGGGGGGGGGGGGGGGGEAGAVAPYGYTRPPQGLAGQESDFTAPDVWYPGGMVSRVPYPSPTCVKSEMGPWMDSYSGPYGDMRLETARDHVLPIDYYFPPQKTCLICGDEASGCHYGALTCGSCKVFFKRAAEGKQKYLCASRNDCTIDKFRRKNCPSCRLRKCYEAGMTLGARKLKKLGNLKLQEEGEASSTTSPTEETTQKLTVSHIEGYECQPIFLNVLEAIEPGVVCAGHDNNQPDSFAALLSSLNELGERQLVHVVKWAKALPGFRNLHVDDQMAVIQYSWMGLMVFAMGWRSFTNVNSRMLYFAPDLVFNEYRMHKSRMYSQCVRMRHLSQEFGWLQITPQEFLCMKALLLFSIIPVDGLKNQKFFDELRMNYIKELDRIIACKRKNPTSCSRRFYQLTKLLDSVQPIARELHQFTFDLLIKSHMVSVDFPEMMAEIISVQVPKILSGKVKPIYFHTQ

Assay [19] concerns the target Ratio of Nucleoli Translocation and Cytoplasm, AR (gene 367) (UniProt P10275). As to the kind of experiment: UPITT_HCI_U2OS_AR_TIF2_Nucleoli_Cytoplasm_Ratio_Antagonist: University of Pittsburgh U2OS Androgen Receptor-Transcriptional Intermediary Factor 2 (AR-TIF2) Antagonism High Content Imaging Assay for Ratio of Nucleoli Translocation and Cytoplasm (AID 2283999; active means hit-call score of the fitted dose curve at least 0.9, where 1 is the maximum;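 further: antagonists lower the DHT-driven ratio of nucleolar to cytoplasmic red signal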). In short, it runs like this:
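High-content imaging of red fluorescence ratio, nucleoli versus cytoplasm, in U2OS expressing AR-RFP and TIF2-GFP, fitted relative to DHT. Compounds tested once at 20 uM final, then 0.195 to 50 uM final in serial dilution.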

Assay [20] shares this target. Description: UPITT_HCI_U2OS_AR_TIF2_Nucleoli_Cytoplasm_Ratio_Agonist: University of Pittsburgh U2OS Androgen Receptor-Transcriptional Intermediary Factor 2 (AR-TIF2) Agonism High Content Imaging Assay for Ratio of Nucleoli Translocation and Cytoplasm (AID 2284000; active means hit-call score of the fitted dose curve at least 0.9, where 1 is the maximum;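 further: hits raise the red nucleolar to cytoplasm ratio above vehicle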). In outline:
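Human osteosarcoma U2OS line, AR-RFP plus TIF2-GFP; compounds 0.195–50 uM final, 0.5% DMSO. Readout: nucleolar/cytoplasmic RFP ratio by HCI, positive direction vs DMSO baseline.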

The structures appear in SMILES notation. “And” between values parts separate entries of the source, which are not always exact repeats. Equal values may be shown once. Results filed as inconclusive are left out. A structure can be active in one record and inactive in another. The source made the active and inactive calls. How the source made its calls, unless noted: active means hit-call score of the fitted dose curve at least 0.9, where 1 is the maximum; inactive means score below 0.9.

The source of these data is PubChem BioAssay (EPA / NIEHS).

The AC50 is the concentration at which the activity in the assay is half-maximal.

Ratio of Nucleoli Translocation and Cytoplasm, AR (gene 367), sequence (P10275 whole entry, looked up): as above

On to `O=C(c1ccc(OCCN2CCCCC2)cc1)c1c(-c2ccc(O)cc2)sc2cc(O)ccc12`, for which the AC50 was 14.3 µM (active) in assay [1]; 14.1 µM (active) in assay [2]; 11.2 µM (active) in assay [6]; 32.5 µM (active) in assay [10]; 4.05 µM (active) in assay [12]; 33.9 µM (active) in [13]. For the same compound, the result in assay [3], in assay [4], in assay [5], in [7], in assay [8] and in [9] was inactive. The call in assay [11] was inactive.

`CC(=O)c1ccc(C)cc1`: the AC50 in [1], in assay [2] and in assay [6] was 0.003 µM (active) in each case. Further, the call in assay [7], in [8], in assay [9], in assay [10], in [11] and in assay [12] was inactive. For the same compound, the result in [13] was inactive.

For `CC/C(=C(\c1ccccc1)c1ccc(OCCN(C)C)cc1)c1ccccc1`, the outcome in assay [14], in [15], in [16], in [3], in assay [4] and in assay [5] was inactive. For the same compound, the compound was classed as inactive in assay [7], in assay [8], in [9], in assay [11], in assay [12] and in [13]. For the same compound, the AC50 in [17] is 73.5 µM (active); in assay [1] it was 2.73 µM (active) and 4.6 µM (active); in assay [2], 2.73 µM (active) and 4.63 µM (active); in assay [3], 67.3 µM (active); in assay [5] it was 72.5 µM (active); in [6] it was 2.79 µM (active) and 4.2 µM (active). Moreover, the AC50 is 18.3 µM (active) in [8]; 3.74 µM (active) in assay [9]; 18.3 µM (active) and 15.8 µM (active) in assay [10]; 15.3 µM (active) in assay [11]; 18.3 µM (active) in assay [13].

As for `CC(C)(C)c1cccc(O)c1`, the values for the AC50 in [18] and in assay [20] were 30.6 µM (active) and 50 µM (active), respectively. Also, the result in assay [19] was inactive.

In the case of `CCCCN(CCO)CCO`, the outcome in assay [1], in [2], in assay [6], in assay [7], in assay [8] and in assay [10] was inactive. In addition, the call in assay [11] and in assay [13] was inactive. Moreover, the half-maximal activity concentration (AC50) in [9] is 24.1 µM (active); in [12], 15 µM (active).

Regarding `N[C@@H](CCC(=O)O)C(=O)O`, the call in assay [1], in assay [2], in assay [6], in assay [7], in [8] and in assay [9] was inactive. In addition, the result in [10], in [11], in [12] and in assay [13] was inactive.

As for `CC(C)(CO)CO`, the call in [18], in assay [20], in [1], in assay [2], in assay [6] and in [7] was inactive. The outcome in assay [8], in assay [9], in [10], in assay [11], in [12] and in assay [13] was inactive.

As for `C#C[C@]1(O)CC[C@H]2[C@@H]3CCc4cc(O)ccc4[C@H]3CC[C@@]21C`, the AC50 in assay [14] is 33.4 µM (active). Further, the result in assay [15], in assay [16], in [17], in assay [3], in assay [4] and in [5] was inactive.

`CCCCCCCCCCOC(=O)c1ccccc1C(=O)OCCCCCCCC`: the result in assay [18] and in assay [20] was inactive.

Take `COc1cc(OC)c2ccc(=O)oc2c1`: the outcome in assay [19] was inactive.

Take `CC(=O)N(C)C`: the result in assay [20], in assay [3], in assay [4] and in assay [5] was inactive.
